Assay outcomes from PubChem BioAssay.
Shown are actives, neighbours in structure and some others; about 6.5% of the full set was active somewhere.
HepG2 viability = counter-screen for TGF-b inhibitors: cytotoxicity in HepG2 cells | HepG2 CAGA-GFP viability, ATP luminescence, 18 h | Potency, µM (titrated, usually from 46.1 µM), for the others: at the top dose activity change, negative = cytotoxicity, usual class: cytotoxic | hit rate 0.76% among 410,000; note: potency is the fitted concentration of half-maximal effect
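HepG2 CAGA-GFP cells (1000/well, DMEM with 1% FBS) received compound, then TGF-beta at 500 pg/mL final, and were incubated 18 hours at 37 degrees C. Viability was read by CellTiter-Glo luminescence. Media-only wells were set as complete cell-killing and DMSO as no toxicity.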
TGFb inhibitor = TGF-b pathway inhibition. AID 588855. hit rate 1.2% among 410,000. Potency, µM (doses to about 46.1 µM), for inactives: top-dose activity, negative = inhibition, actives largely listed as inhibitors. HepG2 CAGA-GFP TGF-b/SMAD3 reporter, GFP fluorescence, 18 h; TGF-beta stimulated, 500 pg/mL final; note: potency is the fitted concentration of half-maximal effect; % is set by controls: 0 for no effect and ±100 for the full control effect; nearly all actives have a fitted effect of over 65% in size
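Inhibition was scored as loss of TGF-beta-induced (500 pg/mL final, 18 hours, 37 degrees C) GFP in HEPG2 cells carrying a CAGA-GFP reporter, in DMEM with 1% FBS. Well GFP was summed per cell; Activity was normalised to unstimulated and stimulated DMSO wells, then concentration-response fitting.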
HT1080NT lethal = kills 2HG-producing HT-1080-NT fibrosarcoma cells; HT-1080-NT fibrosarcoma viability, CellTiter-Glo ATP luminescence, 48 h; Potency, µM (titrated, usually from 46.1 µM), for inactives: at the highest dose activity, negative = less viability, hits mostly cytotoxic; hit rate 1.6% among 360,000;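 note: NT is the 2HG producing partner of a matched IDH1 knockdown line; potency is the fitted concentration of half-maximal effect; 0% = DMSO-treated cells and -100% = media-only wells without cells; nearly all actives have a fitted effect of over 55% in size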
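Viability by CellTiter-Glo luminescence after 48 h compound exposure at 37C of HT-1080-NT cells (750/well, RPMI, 5% FBS). % activity scaled between DMSO wells and medium-only wells, then curve-fitted and categorized by curve class.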
HT1080 IDH1KD tx = kills HT-1080 cells with IDH1 knockdown; HT-1080 IDH1 knockdown viability, ATP luminescence, 48 h; Potency, µM (series often up to 46.1 µM), without a hit: at the highest dose activity, negative = toxicity, most hits filed as cytotoxic; hit rate 2% among 360,000;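 note: potency is the fitted concentration of half-maximal effect; 0% = DMSO wells and -100% = cell-free medium wells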
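Using the IDH1-knockdown HT-1080 line run in the same batch and compound series as the NT line, viability after 48 h at 37 °C was determined by CellTiter-Glo luminescence and expressed as % activity.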
IL-1B inflam inh = inhibitors of inflammasome signaling (IL-1 beta secretion). THP-1 LPS/ATP IL-1B secretion, AlphaLISA, 16 h; active compounds read low. activity change, % at 57.5 µM. hit rate 4.7% among 360,000. AID 743279; in the data active = activity change below about -50%; inconclusive = mostly about -30% to -49%; note: % is set by controls: 0 for no effect and ±100 for the full control effect
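Secreted IL-1B measured by AlphaLISA bead assay after 16 h compound exposure of THP-1 cells; compounds (final up to 57.5 uM) added 1 h before LPS (250 ng/mL) and ATP (1.25 mM) stimulation; lower signal means less secretion.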
Giardia kill = Giardia lamblia killing. Giardia lamblia trophozoite viability. activity change, % at 7.66 µM, hits read low. hit rate 0.15% among 340,000; in the data active = activity change below about -80%; inconclusive = between about -30% and that limit;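 note: parasites exposed to compound for two days anaerobically before the ATP read; % is set by controls: 0 for no effect and ±100 for the full control effect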
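Giardia trophozoites, 100 cells per well, were exposed to compounds for 48 hrs at 37 deg C under anaerobic conditions; viability was then read as ATP content by bioluminescence after 15-30 min at room temperature.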
The depositor's hits bear a star; ? = inconclusive; nt = no result given. Unless noted, calls come from the whole dose curve; as a rule, active = well fitted curve in the direction sought with a large enough effect; inconclusive = small, poorly fitted or top-dose-only effect, or another doubt; inactive = no such curve, though single readings can be large; an effect the other way counts as inactive or inconclusive.

SMILES | HepG2 viability | TGFb inhibitor | HT1080NT lethal | HT1080 IDH1KD tx | IL-1B inflam inh | Giardia kill
CC(=O)NC(c1ccco1)c1cc(F)c2cccnc2c1O (stereo not drawn) | 8.9µM* | ? | nt | nt | nt | 22
COc1ccccc1-c1noc(-c2ccncc2)n1 | -19% | -8% | -12% | -12% | -15 | -10
O=C1C(C2=C(O)c3ccccc3C2=O)=Nc2ccccc21 | 11µM* | 268% | -27% | ? | -93* | 5
NC(=O)N/N=C/c1cn(-c2ccccc2)nc1-c1cccs1 | -25% | -1% | 23µM* | 10µM* | ? | 7
CC1=C(C(=O)N(C(C)C)C(C)C)CC(CC(=O)NCc2cccc3ccccc23)C(=O)N1CCC1=CCCCC1 (stereo not drawn) | -48% | ? | ? | ? | -80* | nt
COc1cccc(NC(=O)c2nn(-c3ccc(C)cc3)c(=O)n(C)c2=O)c1 | 5% | 14% | nt | nt | nt | nt
O=C(NCc1cccs1)C1Cc2c(-c3ccccc3Oc3ccccc3)ccnc2O1 (stereo not drawn) | -9% | 7% | -25% | ? | -11 | nt
O=C(NCCOc1ccccc1)c1cccc2c1C(=O)c1ccc(Cl)cc1S2(=O)=O | -31% | -24% | -19% | -1% | -81* | -27
COc1ccc(CCNC(=O)c2ccc([N+](=O)[O-])cc2Cl)cc1OC | -6% | 8% | -7% | 6% | 22 | 0
COc1ccc(C(=O)/C=C/C(=O)N(CC(=O)NC2CCCCC2)Cc2cccs2)c(O)c1 | -54% | ? | -22% | -11% | -100* | -26
COc1ccc(NC(=O)CSc2nc(-c3cccc(C)c3)[nH]c2-c2ccccc2)cc1OC | -19% | 11µM* | nt | nt | nt | nt
Cc1ccc(NC(=O)c2ncn(CCCN3CCN(Cc4cccc5ccccc45)CC3)n2)cc1C | -85% | ? | ? | ? | -52* | -19
C/C(=N\NC(N)=S)c1ccccc1 | -4% | -29% | 1% | -6% | -10 | -15
CCN1CCc2c(sc(NC(=O)c3cc4ccccc4cc3OC)c2C(N)=O)C1 | -111% | ? | 6.5µM* | 8.2µM* | -100* | 0
Cc1ccc2sc(N(CCN(C)C)C(=O)c3ccc(S(=O)(=O)N4CC(C)OC(C)C4)cc3)nc2c1C (stereo not drawn) | -2% | 24% | -7% | -29% | -65* | -7
COCCCNCCOc1ccc(C(C)(C)c2ccccc2)cc1 | -40% | ? | ? | ? | -68* | 5
Clc1cccc(-c2nnc(-c3ccccc3)o2)c1 | -15% | -31% | -14% | -10% | -24 | -28
Cc1ccc(C(=O)Sc2cccccc2=O)cc1 | 1.4µM* | 0.89µM* | ? | 1.6µM* | -97* | -6
CC(=O)c1c(C)[nH]c2ccccc2c1=O | 12% | ? | 18% | 8% | 25 | 4
O=C(CSc1ccccn1)Nc1nonc1[N+](=O)[O-] | 13µM* | 11µM* | 21µM* | ? | -99* | -12
CCc1cc(=S)n2c([nH]c3ccccc32)c1C#N | -41% | 7.9µM* | ? | ? | 0 | 4
CN(C[C@H](CC1CCCCC1)N(C[C@H](Cc1ccccc1)N(CCc1ccccc1)N=O)N=O)N=O | -10% | -1% | 0% | -9% | -8 | 23
O=C(c1cc(C2CC2)nn1-c1ccccc1)N1CCN(c2ccccc2O)CC1 | 3% | -19% | 12% | 19% | ? | 2
COCCNC(=O)c1onc(CSc2ccccn2)c1C(=O)NCCOC | 2% | -3% | 6% | 0% | 17 | 14
O=C1CSC(=Nc2cccc(Cl)c2Cl)N1 | -14% | 3% | 4% | 0% | 42 | -25
SMILES | HepG2 viability | TGFb inhibitor | HT1080NT lethal | HT1080 IDH1KD tx | IL-1B inflam inh | Giardia kill
Cc1ccccc1NC(=O)c1sc(Cl)nc1C | 2% | 10% | 12% | 15% | -17 | -5
COc1cccc(C(=O)O/N=C(\C)c2cnccn2)c1 | -2% | 15% | 0% | -2% | 11 | -11
CCOc1ccc(NC(=O)COC(=O)c2ccc(S(=O)(=O)N3CCOCC3)cc2)cc1 | 1% | -1% | 5% | 3% | 2 | -23
CC(C)(C)c1ccc(C(=O)N2CCC(c3nc4ccccc4o3)CC2)cc1 | -25% | ? | nt | nt | nt | nt
COC(=O)c1ccccc1NC(=O)c1cccc(NC(=O)C(C)C)c1 | -13% | 1% | 11% | 9% | ? | 61
C/C=C(/CCC1NCCc2c1[nH]c1ccccc21)[Si](C)(C)C (stereo not drawn) | -95% | ? | ? | ? | -99* | -8
c1ccc(COc2cccc(-c3cc4nc(NCCCn5ccnc5)ccn4n3)c2)cc1 | -43% | ? | 16µM* | 23µM* | -1 | nt
CN(C)CC(CCCCC(CN(C)C)C(=O)c1ccccc1)C(=O)c1ccccc1 (stereo not drawn) | -108% | ? | ? | ? | -72* | -27
Cc1cccc(NC(=O)Cn2nnc(C(=O)NCc3cccs3)c2N)c1C | 18µM* | 1% | -18% | -14% | 0 | 2
CN(CCOc1ccc(Cl)c(Cl)c1)Cc1ccccc1 | -30% | -15% | -2% | -3% | 0 | 5
CC(NC(=O)C1=CC=CN2CCS(=O)(=O)N=C12)c1ccc(Cl)cc1Cl (stereo not drawn) | -2% | -22% | -4% | -1% | -10 | -16
COc1cc(CNCCc2c[nH]c3ccccc23)cc(Cl)c1OCC(N)=O | -27% | -10% | -21% | -12% | ? | -9
Brc1ccc(-c2nn3c(-c4ccccn4)nnc3s2)o1 | 10% | -2% | 5% | 27% | -51* | -8
COc1ccc(-c2csc(NC(CO)c3nc4ccccc4n3Cc3ccc(C)cc3)n2)cc1 (stereo not drawn) | -30% | ? | ? | -7% | -22 | ?
Cc1ccc(NC(=O)CN(C)Cc2cc(=O)n3ccsc3n2)cc1 | 8% | 3% | -2% | -3% | 8 | 6
O=C(CNc1ccccc1)N/N=C/c1cc([N+](=O)[O-])ccc1N1CCCC1 | -6% | -5% | -21% | -21% | ? | 1
CCOc1cc(/C=C/C(=O)OCC(=O)N(CC)C2CCS(=O)(=O)C2)cc(Cl)c1OC (stereo not drawn) | 9% | 5% | 14% | 16% | 3 | nt
